Unmarked numbers belong to inactive results. No rule for the calls is given here.
These compounds were tested against Pantothenate synthetase (Mycobacterium tuberculosis (strain ATCC 25618 / H37Rv)) (UniProt P9WIL5) (assay: Coupled enzyme confirmation of inhibitors against recombinant Mtb PanC (AID 375;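 also: 0% = full reaction with vehicle and 100% = no enzyme background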)). Conditions: coupled enzyme assay; at 10 µM, active compounds read high.
Sequence of Pantothenate synthetase (Mycobacterium tuberculosis (strain ATCC 25618 / H37Rv)) (P9WIL5 whole entry, looked up): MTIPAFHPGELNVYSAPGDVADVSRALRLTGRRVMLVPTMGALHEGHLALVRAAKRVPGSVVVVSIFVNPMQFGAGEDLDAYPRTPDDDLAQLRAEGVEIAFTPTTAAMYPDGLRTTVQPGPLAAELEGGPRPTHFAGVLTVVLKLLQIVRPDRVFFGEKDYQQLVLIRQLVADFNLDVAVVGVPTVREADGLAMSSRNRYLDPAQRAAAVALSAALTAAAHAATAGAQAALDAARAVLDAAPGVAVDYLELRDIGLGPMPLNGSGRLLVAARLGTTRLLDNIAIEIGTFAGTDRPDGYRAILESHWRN
`COC(=O)Nc1nc2c(C)cccc2s1` was tested, and the inhibition was 0%. With `CC1Cc2nc(SCC(=O)Nc3ccc(F)cc3F)n(C)c(=O)c2S1` (stereo not given) the inhibition was 0%. With `COc1ccccc1CC1(C)NC(=O)N(CC(=O)Nc2cc(C)on2)C1=O` (stereo not given) the inhibition was 1%. `COCCN(C(=O)CCC(=O)Nc1ccccn1)C(C(=O)NC1CCCC1)c1ccc(OC)cc1` (stereo not given) showed an inhibition of 0%. Compound `O=C(CS(=O)(=O)Cc1ccccc1)N1CCc2ccccc2C1` has an inhibition of 1%. Work on `CCOC(=O)c1[nH]c(C)c(C(=O)N2CCN(c3ccc(F)cc3)CC2)c1C` yielded an inhibition of 0%. `CCCc1cc(=O)[nH]c(=S)[nH]1` was tested, and the inhibition was 3%. `O=C1c2ccccc2S(=O)(=O)N1Cc1nnc(-c2ccccc2Br)o1` was tested, and the inhibition was 0%. For `COc1ccc(/C=N/n2c(SC)nnc2-c2ccccc2)cc1C`, the inhibition was 0%. With `CC(C)CC(=O)N1CCN(S(=O)(=O)c2ccc(F)cc2)CC1` the inhibition was 0%. For `OC1C[N+]2(CCCCC2)C1`, the inhibition was 0%. `CC(=O)Nc1ccc(S(=O)(=O)Nc2nc3ccccc3nc2N2CCCC2)cc1` gave an inhibition of 8%. `N#Cc1cnc(SCC(=O)c2ccccc2)nc1N` showed an inhibition of 2%. For `CCn1c(SCc2cc(=O)[nH]c3ccccc23)nc2c1c(=O)n(C)c(=O)n2C`, the inhibition was 5%. Compound `O=C(CSc1nc2ccsc2c(=O)n1NC(=O)c1ccccc1)Nc1nccs1` has an inhibition of 0%. `COc1cc(OC)cc(-c2nc3cc(C)ccc3o2)c1` gave an inhibition of 3%. `O=C(O)c1[nH]c2ccc(Cl)cc2c1CC(=O)N1CCN(C(=O)c2ccco2)CC1` gave an inhibition of 2%. `CCOC(=O)c1cc2cc(F)ccc2nc1C` was tested, and the inhibition was 1%. `CCN(c1cccc(C(F)(F)F)c1)S(=O)(=O)c1ccc2c(c1)CCN2C(=O)C1CC1` gave an inhibition of 3%. `CC(C)(C)c1cc(NC(=O)c2cc(F)c(F)c(F)c2F)no1` showed an inhibition of 0%. For `COC(=O)c1ccc(-n2nnnc2SCc2nn[nH]n2)cc1`, the inhibition was 0%. In the case of `C=CCn1c(SCC(=O)c2cc(C)n(C(C)COC)c2C)nc2sc(C)c(C)c2c1=O` (stereo not given), the inhibition is reported as 4%. `O=C(NCc1cccs1)c1cc2c(s1)CS(=O)(=O)C2` gave an inhibition of 1%. For `Cc1cc(O)c(C2(C(F)(F)F)NCCNC2=O)cc1C` (stereo not given), the inhibition was 5%. `CCOc1nc(NCCC2=CCCCC2)nc(N2CCOCC2)n1` showed an inhibition of 0%. `COc1cc(C)nc(OCCNC(=O)COc2ccc(Cl)cc2C)n1` gave an inhibition of 5%. For `CC1CCN(C(=O)Cn2cc3c(n2)CCCC3)CC1`, the inhibition was 0%. With `Cn1c(=O)oc2cc(S(=O)(=O)NCCC(=O)N3CCc4ccccc4C3)ccc21` the inhibition was 0%. With `CCN1C(=O)c2ccccc2S(=O)c2ccc(C(=O)NC3CC3)cc21` (stereo not given) the inhibition was 6%. Work on `CCOc1cc(C)c(C(C)C)cc1S(=O)(=O)N1CCN(C)CC1` yielded an inhibition of 0%. `COc1ccc(C)cc1NC(=O)COCC(=O)O` was tested, and the inhibition was 0%. Work on `CCOCC(=O)Nc1nc2c(s1)C(=O)CC(C)(C)C2` yielded an inhibition of 5%. `OCCN1CCN(CCCN2c3ccccc3Sc3ccc(Cl)cc32)CC1` was tested, and the inhibition was 0%. `CCCCc1cc(=O)oc2cc(C)cc(OC(C)C(=O)O)c12` (stereo not given) was tested, and the inhibition was 0%. `COC(=O)C1(C)NC(c2cccs2)C2C(=O)N(c3ccccc3F)C(=O)C21` (stereo not given) was tested, and the inhibition was 0%. `Cc1cc(Cl)ccc1NC(=O)CSc1nnc(Cc2cccs2)n1Cc1ccco1` gave an inhibition of 0%. `Cn1c(=O)c2c(nc(Br)n2CCSc2ncccn2)n(C)c1=O` was tested, and the inhibition was 9%. `CCNC(=O)C1CC(=O)N(Cc2ccc3c(c2)OCO3)C(=Nc2ccc(OCC)cc2)S1` (stereo not given) gave an inhibition of 0%. In the case of `Cc1nc(SCC(=O)NCc2ccco2)c2c(C)c(C)sc2n1`, the inhibition is reported as 5%. `Cc1ccc(C)c(N2CCN(C(=O)CCCn3c(=S)[nH]c4cc5c(cc4c3=O)OCO5)CC2)c1` gave an inhibition of 0%.

— PubChem BioAssay
